Bioassay records from PubChem.
GDH-TPI counter: GDH-TPI coupling enzyme inhibitors, primary screen, artefact control for M. tuberculosis FBA inhibitor project, biochemical, absorbance, full deck; GDH-TPI coupled enzyme counterscreen, NADH absorbance; AID 588335, 2011; actives 1.2% (n = 360,000); inhibition, % at 4.8 µM; in the data active means inhibition above about 30%;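 further: 0% = DMSO wells and 100% = wells lacking the enzyme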
Vc quorum ag: inducers of Vibrio cholerae quorum light production without autoinducers, primary screen, BH1578 luxS cqsA deficient, single point; AID 588436, 2011; actives 0.16% (n = 350,000); activation, % at 18.7 µM; V. cholerae BH1578 lux reporter, luminescence, 6 h; in the data active means activation mostly above about 9.7%, no sharp cut-off
FBA Mtb inh: Mtb FBA enzyme inhibitors, primary screen, biochemical, fluorescence, strain H37Rv. purified M. tuberculosis FBA, fluorescence read-out. inhibition, % at 1 µM. actives 2.3% (n = 360,000). AID 588726, 2011; in the data active means inhibition above about 27%;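 further: 0% = vehicle and 100% = reference inhibitor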
Target sequence (P9WQA3 whole entry, looked up): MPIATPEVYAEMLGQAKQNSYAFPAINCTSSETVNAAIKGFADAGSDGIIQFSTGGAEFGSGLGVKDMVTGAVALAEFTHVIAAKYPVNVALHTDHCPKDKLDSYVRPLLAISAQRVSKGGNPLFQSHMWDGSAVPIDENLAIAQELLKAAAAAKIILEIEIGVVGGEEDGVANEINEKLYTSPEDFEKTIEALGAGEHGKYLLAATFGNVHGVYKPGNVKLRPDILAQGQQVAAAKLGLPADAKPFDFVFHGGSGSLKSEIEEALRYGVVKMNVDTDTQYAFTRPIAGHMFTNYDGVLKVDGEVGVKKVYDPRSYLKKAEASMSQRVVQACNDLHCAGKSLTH
PrPC TRFRET: inhibitors of human cell surface prion protein PrPC, primary screen, cell-based, TR-FRET; Major prion protein (Homo sapiens), P04156; TR-FRET read-out; inhibition, % at 13.8 µM; actives 0.43% (n = 370,000); AID 720596, 2013; in the data active means inhibition above about 24%; further: 0% = median of the test wells and 100% = reference compound wells
3CLpro inhibitor: SARS-CoV 3CLpro protease inhibitors, primary screen, biochemical, quenched FRET; Replicase polyprotein 1ab (Severe acute respiratory syndrome coronavirus), P0C6X7; recombinant SARS-CoV 3CLpro, quenched FRET peptide cleavage; inhibition, % at 6 µM; actives 0.14% (n = 290,000); AID 1706, 2009; in the data active means inhibition above about 12%
Starred values were filed as active, the others as inactive. Rows were chosen to be rich in hits. Some 3.9% of all compounds tested hit in one or more screens of this group.

What do the screens show for `O=S(=O)(Nc1ccc(-c2nc3cccnc3s2)cc1)c1ccc(Cl)s1`?
GDH-TPI counter: 37*; Vc quorum ag: 0; FBA Mtb inh: active; PrPC TRFRET: -2; 3CLpro inhibitor: 0

How did Cc1cc(=O)oc2c(C(=O)/C=C\c3cccs3)c(O)ccc12 do in these assays?
GDH-TPI counter: 42*; Vc quorum ag: 4; FBA Mtb inh: 1; PrPC TRFRET: -20; 3CLpro inhibitor: -3

What do the screens show for `CCOc1ccc(CCNC(=O)COC(=O)/C=C/c2cccc(OC)c2)cc1OCC`?
GDH-TPI counter: 1; Vc quorum ag: -1; FBA Mtb inh: 5; PrPC TRFRET: 4

What do the screens show for `Cc1oc(-c2ccccc2F)nc1CS(=O)CC(=O)NC1CCCC1` (stereo not drawn)?
GDH-TPI counter: 0; Vc quorum ag: 4; FBA Mtb inh: 2; PrPC TRFRET: 5; 3CLpro inhibitor: 0

Results for COc1ccc(C(=O)/C(=C\c2ccco2)N2C=CC=CC2=C(C#N)C#N)cc1 ?
GDH-TPI counter: 51*; Vc quorum ag: inactive; FBA Mtb inh: -2; 3CLpro inhibitor: 7

What do the screens show for `Nn1c(SCC(=O)Nc2cc(S(=O)(=O)N3CCOCC3)ccc2Cl)nnc1-c1cccnc1`?
GDH-TPI counter: 10; Vc quorum ag: 0; FBA Mtb inh: 2; PrPC TRFRET: 3; 3CLpro inhibitor: -1

What do the screens show for `CC(=C/c1ccccc1)/C=N/NC(=O)c1cnccn1`?
GDH-TPI counter: 43*; Vc quorum ag: inactive; FBA Mtb inh: -2; PrPC TRFRET: -1; 3CLpro inhibitor: -1

Results for COc1ccc(OC)c(NC(=O)CSCC(=O)O)c1 ?
GDH-TPI counter: -1; Vc quorum ag: 17*; FBA Mtb inh: -1; PrPC TRFRET: 0; 3CLpro inhibitor: -7

What do the screens show for `CC(C)(C)c1ccc(/C=N/NC(=S)Nc2cccnc2)cc1`?
3CLpro inhibitor: -1

What do the screens show for `CC(=O)Nc1ccc(N=Nc2ccccc2)cc1[N+](=O)[O-]`?
GDH-TPI counter: 31*; Vc quorum ag: 0; FBA Mtb inh: 0; PrPC TRFRET: -18

What do the screens show for `O=C(NCc1ccco1)c1nc2nc(-c3cccs3)cc(C(F)(F)F)n2n1`?
GDH-TPI counter: 28; Vc quorum ag: 3; FBA Mtb inh: active; PrPC TRFRET: -28; 3CLpro inhibitor: -1

What do the screens show for `O=C(NCc1cccnc1)c1cc(C2CCCCN2C(=O)c2ccc3ccccc3c2)on1` (stereo not drawn)?
GDH-TPI counter: 1; Vc quorum ag: 0; FBA Mtb inh: 4; PrPC TRFRET: -10

What do the screens show for `COc1ccc(C)cc1NC(=O)C1CCCN1C(=O)OCc1ccccc1` (stereo not drawn)?
GDH-TPI counter: 21; Vc quorum ag: 1; FBA Mtb inh: 1; PrPC TRFRET: 5; 3CLpro inhibitor: 2

Results for CCCOc1ccc(/C(O)=C2/C(=O)C(=O)N(CCCn3ccnc3)C2c2ccc(C)o2)cc1 (stereo not drawn) ?
GDH-TPI counter: 10; Vc quorum ag: 1; FBA Mtb inh: 6; PrPC TRFRET: 4; 3CLpro inhibitor: 2

How did COc1ccc(-c2cc(-c3ccccc3)[n+](C)c(-c3ccccc3)c2)cc1 do in these assays?
GDH-TPI counter: 19; Vc quorum ag: -1; FBA Mtb inh: 35*; PrPC TRFRET: -12; 3CLpro inhibitor: -1

Results for COC(=O)c1ccc(/C=N/NC(=O)C(=O)NCC2CCCO2)cc1 (stereo not drawn) ?
GDH-TPI counter: 10; Vc quorum ag: -1; FBA Mtb inh: 3; PrPC TRFRET: 2; 3CLpro inhibitor: 4

Results for Cc1cccc(S(=O)(=O)Nc2nc3ccccc3nc2NCC2CCCO2)c1 (stereo not drawn) ?
GDH-TPI counter: 33*; Vc quorum ag: inactive; FBA Mtb inh: 4; PrPC TRFRET: 4; 3CLpro inhibitor: 2

How did Cc1ccc(C)c(NS(=O)(=O)c2cc(C(=O)NCC3CCCO3)ccc2C)c1 (stereo not drawn) do in these assays?
GDH-TPI counter: 8; Vc quorum ag: -3; FBA Mtb inh: 3; PrPC TRFRET: 4; 3CLpro inhibitor: 2

Results for O=C(c1ccc(N2CCN(C(=O)c3ccccc3Br)CC2)cc1)c1cccc(F)c1 ?
GDH-TPI counter: 18; Vc quorum ag: inactive; FBA Mtb inh: 3; PrPC TRFRET: 6; 3CLpro inhibitor: -3

How did C=CCN(c1ccccc1)S(=O)(=O)c1cccc(C(=O)NNC(=O)c2ccccc2O)c1 do in these assays?
GDH-TPI counter: 9; Vc quorum ag: -2; FBA Mtb inh: -1; PrPC TRFRET: 7

Results for CCN(CC)S(=O)(=O)c1ccc(NC(=O)Nc2cccc(C(F)(F)F)c2)cc1 ?
GDH-TPI counter: 3; Vc quorum ag: 0; FBA Mtb inh: 0; PrPC TRFRET: 43*; 3CLpro inhibitor: 7

What do the screens show for `COc1ccc(/C=C/c2nc3ccccc3n2C)cc1`?
GDH-TPI counter: 65*; Vc quorum ag: 0; FBA Mtb inh: 7; PrPC TRFRET: 1; 3CLpro inhibitor: -2

What do the screens show for `COc1ccc(NC(=O)NCC(C)CSc2ccc(C)cc2)c(OC)c1` (stereo not drawn)?
GDH-TPI counter: -10; Vc quorum ag: inactive; FBA Mtb inh: -1; PrPC TRFRET: 2; 3CLpro inhibitor: 5

What do the screens show for `COc1ccccc1CN1CC(C(=O)N2CCC(C(=O)c3ccccc3)CC2)CCC1=O` (stereo not drawn)?
GDH-TPI counter: 6; Vc quorum ag: inactive; FBA Mtb inh: -2; PrPC TRFRET: -6; 3CLpro inhibitor: 1

How did O=C(CCCSc1nc(-c2ccco2)cc(C(F)(F)F)n1)NCC1CCCO1 (stereo not drawn) do in these assays?
GDH-TPI counter: 33*; Vc quorum ag: 0; FBA Mtb inh: 0; PrPC TRFRET: 4; 3CLpro inhibitor: -2

What do the screens show for `COCCn1c(N)c(S(=O)(=O)c2cccs2)c2nc3ccccc3nc21`?
GDH-TPI counter: 26; Vc quorum ag: -4; FBA Mtb inh: active; PrPC TRFRET: -9; 3CLpro inhibitor: -4

Results for Cc1c(/C=N/Nc2ccc(F)cc2)c(O)n(C)c(=O)c1C#N ?
GDH-TPI counter: 33*; Vc quorum ag: 0; FBA Mtb inh: -6; PrPC TRFRET: 1; 3CLpro inhibitor: -2

How did Cc1ccccc1-c1cc(C(=O)NCc2cccc(Br)c2)nn1CC1CC(c2cccc([N+](=O)[O-])c2)=NO1 (stereo not drawn) do in these assays?
GDH-TPI counter: 11; Vc quorum ag: -5; FBA Mtb inh: 1; PrPC TRFRET: -2

Results for COC(=O)c1[nH]c2c(c1C(=O)OC)CCc1ccccc1-2 ?
GDH-TPI counter: 30; Vc quorum ag: -1; FBA Mtb inh: 121*; PrPC TRFRET: -3; 3CLpro inhibitor: 5

How did Cc1ccc(/C=C(\CCC(=O)O)c2nc3ccccc3s2)cc1[N+](=O)[O-] do in these assays?
GDH-TPI counter: 34*; Vc quorum ag: 0; FBA Mtb inh: -3; PrPC TRFRET: -6; 3CLpro inhibitor: 6
